CYP2C9 inh – human CYP2C9 inhibition. inhibition, % at 5 µM. CYP2C9 Supersomes, luciferin-H conversion, luminescence. P11712. hit rate 20% among 96,000. AID 777;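 active means blocking of liver enzyme CYP2C9 beyond about 50% at 5 µM, limit read from the data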
Target sequence (P11712 whole entry, looked up): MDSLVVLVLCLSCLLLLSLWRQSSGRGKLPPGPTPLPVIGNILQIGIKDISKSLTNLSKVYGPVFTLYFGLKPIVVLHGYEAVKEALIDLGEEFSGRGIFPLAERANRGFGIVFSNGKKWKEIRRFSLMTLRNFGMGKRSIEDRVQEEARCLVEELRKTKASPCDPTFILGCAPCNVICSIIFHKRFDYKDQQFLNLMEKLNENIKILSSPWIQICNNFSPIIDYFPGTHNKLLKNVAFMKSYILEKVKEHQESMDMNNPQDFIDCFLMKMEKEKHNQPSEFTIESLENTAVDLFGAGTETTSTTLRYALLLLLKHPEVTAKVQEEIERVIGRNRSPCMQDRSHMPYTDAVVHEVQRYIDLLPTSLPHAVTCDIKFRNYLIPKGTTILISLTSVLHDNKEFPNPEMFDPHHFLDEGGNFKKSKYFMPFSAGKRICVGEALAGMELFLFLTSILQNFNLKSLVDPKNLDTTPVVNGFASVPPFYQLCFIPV
Cav32 inh – human Cav3.2 channel inhibition, primary screen | O95180 | Cav3.2-expressing cells, Fluo-4 calcium fluorescence FDSS; stronger effect = lower value | B-score at 10 µM | hit rate 4% among 100,000;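 active means single-dose well whose peak fluorescence ratio is a statistical outlier from its plate by either plate-standardised score or position-corrected B-score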
CYP2C19 inh – blocks human cytochrome P450 2C19; inhibition, % at 5 µM; P33261; hit rate 21% among 96,000; CYP2C19 Supersomes, luciferin-H EGE luminescence, 30 min;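 active means CYP2C19 inhibition above a set limit at 5 µM in the primary screen, cut at about 50% in these data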
CYP2C19 activ – cytochrome P450 2C19 (human) activation | P33261 | recombinant CYP2C19, luciferin-H EGE luminescence; stronger effect = higher value; 0 = fully inhibited enzyme, 1 = untreated enzyme | activation factor at 5 µM | 96,000 tested, under 10 active;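 active means activation factor of at least 2 at 5 µM in the primary screen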
CYP2C9 activ – increases human cytochrome P450 2C9 activity. P11712. activation factor at 5 µM. hit rate 1.4% among 96,000. recombinant CYP2C9, luciferin-H conversion, luminescence; stronger effect = higher value; factor 1 = untreated enzyme, 0 = blocked;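 active means activation factor of 2 or more for CYP2C9 at a 5 µM dose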
Hits are given with their value. Shown are actives, neighbours in structure and some others; about 27% of the full set was active somewhere.

Screening CC(=O)N1CCN(S(=O)(=O)c2ccc(S(=O)(=O)NCC(C)C)cc2)CC1 returned CYP2C9 inh inactive, Cav32 inh inactive, CYP2C19 inh inactive, CYP2C19 activ inactive and CYP2C9 activ inactive.
`CCOC(=O)COc1ccc(S(=O)(=O)Nc2ccc3c(c2)OCCO3)cc1` gave CYP2C9 inh inactive, Cav32 inh inactive, CYP2C19 inh inactive, CYP2C19 activ inactive and CYP2C9 activ inactive.
Cc1ccc(-c2cc(C(=O)OCC(=O)Nc3cc(C)on3)c3ccccc3n2)c(C)c1 was read as CYP2C9 inh 79, Cav32 inh inactive, CYP2C19 inh inactive, CYP2C19 activ inactive and CYP2C9 activ inactive.
`Cc1cccnc1NC1OC(=O)c2ccccc21` (stereo not given) gave CYP2C9 inh inactive, Cav32 inh inactive, CYP2C19 inh inactive, CYP2C19 activ inactive and CYP2C9 activ inactive.
`COc1ccc(C2Oc3ccccc3N2C(C)=O)cc1` (stereo not given) gave CYP2C9 inh 68.8, Cav32 inh inactive, CYP2C19 inh 63.5, CYP2C19 activ inactive and CYP2C9 activ inactive.
`CCn1c(CSc2nc3ccccc3n2C)nc2ccccc21` gave CYP2C9 inh inactive, Cav32 inh inactive, CYP2C19 inh 86.1, CYP2C19 activ inactive and CYP2C9 activ inactive.
O=C(NCCc1ccccc1)C1CC(c2ccccc2O)=NO1 (stereo not given) was read as CYP2C9 inh inactive, Cav32 inh inactive, CYP2C19 inh 87, CYP2C19 activ inactive and CYP2C9 activ inactive.
O=C(CCCn1c(=S)[nH]c2cc3c(cc2c1=O)OCO3)N1CCN(c2ccccc2)CC1 was read as CYP2C9 inh 79.7, Cav32 inh inactive, CYP2C19 inh inactive, CYP2C19 activ inactive and CYP2C9 activ inactive.
For C/C(=N\NC(=O)c1ccccn1)C12CC3CC(CC(C3)C1)C2 the results were CYP2C9 inh inactive, Cav32 inh inactive, CYP2C19 inh inactive, CYP2C19 activ inactive and CYP2C9 activ inactive.
`CC1(C)Cc2c(c(-c3ccccc3)nc3[nH][nH]c(=O)c23)CO1` gave CYP2C9 inh inactive, Cav32 inh inactive, CYP2C19 inh 57, CYP2C19 activ inactive and CYP2C9 activ inactive.
CSc1nc2ccc(NC(=O)C3CC(=O)N(Cc4ccccc4)C3)cc2s1 (stereo not given) was read as CYP2C9 inh inactive, Cav32 inh inactive, CYP2C19 inh inactive, CYP2C19 activ inactive and CYP2C9 activ inactive.
For O/N=C/c1cc(Br)ccc1OCc1ccccc1F the results were Cav32 inh inactive.
`COc1ccc(N2CCN(S(=O)(=O)c3ccc(Br)s3)CC2)cc1` gave CYP2C9 inh inactive, Cav32 inh inactive, CYP2C19 inh inactive, CYP2C19 activ inactive and CYP2C9 activ inactive.
O=C(CCCc1ccccc1)NCCN1CCOCC1 was read as CYP2C9 inh inactive, Cav32 inh inactive, CYP2C19 inh inactive, CYP2C19 activ inactive and CYP2C9 activ inactive.
Screening CCOC(=O)c1c(C)c(C(=O)NCc2ccccn2)c(C)n1C returned CYP2C9 inh inactive, Cav32 inh inactive, CYP2C19 inh inactive, CYP2C19 activ inactive and CYP2C9 activ inactive.
COc1ccc(-c2nc(-c3ccc(NC(=O)c4ccc(Br)o4)cc3)no2)cc1OC was read as CYP2C9 inh inactive, Cav32 inh inactive, CYP2C19 inh inactive, CYP2C19 activ inactive and CYP2C9 activ inactive.
For COc1ccc(N2CCN(C(=O)Cc3cccs3)CC2)cc1 the results were CYP2C9 inh inactive, Cav32 inh inactive, CYP2C19 inh 54, CYP2C19 activ inactive and CYP2C9 activ inactive.
Clc1ccc(-n2c(SCc3nc4ccccc4[nH]3)nnc2-c2ccncc2)cc1 was read as CYP2C9 inh 84, Cav32 inh inactive, CYP2C19 inh 99, CYP2C19 activ inactive and CYP2C9 activ inactive.
For Cc1ccc2c(c1)N1C(=O)c3ccccc3C1C1=C(CC(C)(C)CC1=O)N2 (stereo not given) the results were Cav32 inh inactive.
Screening CCCN(Cc1cc2ccc(C)cc2[nH]c1=O)C(=O)c1cccnc1 returned CYP2C9 inh inactive, Cav32 inh inactive, CYP2C19 inh inactive, CYP2C19 activ inactive and CYP2C9 activ inactive.
For CCN(CC)S(=O)(=O)c1ccc(C(=O)NCCc2cc3c(OC)ccc(OC)c3[nH]c2=O)cc1 the results were CYP2C9 inh 85, CYP2C19 inh inactive, CYP2C19 activ inactive and CYP2C9 activ inactive.
`NC(=O)CSc1nc(N)c2c3c(sc2n1)CCCCC3` gave CYP2C9 inh inactive, Cav32 inh inactive, CYP2C19 inh 66.8, CYP2C19 activ inactive and CYP2C9 activ inactive.
CC12CC(NC(=O)N1c1cccc(C(=O)Nc3ncn[nH]3)c1)c1ccccc1O2 (stereo not given) was read as CYP2C9 inh inactive, Cav32 inh inactive, CYP2C19 inh inactive, CYP2C19 activ inactive and CYP2C9 activ inactive.
`COc1cc(CNC2CCCC2)cc(Cl)c1OCc1ccccc1F` gave CYP2C9 inh inactive, Cav32 inh inactive, CYP2C19 inh 95.7, CYP2C19 activ inactive and CYP2C9 activ inactive.
Screening COC(=O)c1ccc(-c2nc(-c3ccc(Br)o3)no2)cc1 returned CYP2C9 inh inactive, Cav32 inh inactive, CYP2C19 inh inactive, CYP2C19 activ inactive and CYP2C9 activ inactive.
COc1ccc(C2C(C#N)=C(N)OC3=C2C(=O)CCC3)c(OC)c1OC (stereo not given) was read as CYP2C9 inh inactive, Cav32 inh inactive, CYP2C19 inh inactive, CYP2C19 activ inactive and CYP2C9 activ inactive.
`Cc1ccc(NC(C)c2cc(Cl)ccc2O)cc1` (stereo not given) gave CYP2C9 inh 98, Cav32 inh inactive, CYP2C19 inh 100, CYP2C19 activ inactive and CYP2C9 activ inactive.
`COc1cccc(NS(=O)(=O)c2ccc3[nH]cc(C(=O)NCCC(C)C)c(=O)c3c2)c1` gave CYP2C9 inh 69.8, Cav32 inh inactive, CYP2C19 inh inactive, CYP2C19 activ inactive and CYP2C9 activ inactive.
For Cc1occc1-c1nnc(SCC(=O)Nc2ccc3c(c2)OCO3)n1CC1CCCO1 (stereo not given) the results were CYP2C9 inh 60, Cav32 inh inactive, CYP2C19 inh inactive, CYP2C19 activ inactive and CYP2C9 activ inactive.
Screening CC1(C)CC(=O)C(CCC(=O)c2ccccc2)C(C)(C)N1 (stereo not given) returned CYP2C9 inh inactive, CYP2C19 inh inactive, CYP2C19 activ inactive and CYP2C9 activ inactive.
`O=C(Nc1cccc(-c2nc3cc(Cl)ccc3o2)c1)C1CCCO1` (stereo not given) gave CYP2C9 inh 71, Cav32 inh inactive, CYP2C19 inh inactive, CYP2C19 activ inactive and CYP2C9 activ inactive.
Screening CCOC(=O)c1c(-c2ccc(C)o2)csc1N returned CYP2C9 inh inactive, Cav32 inh inactive, CYP2C19 inh 59, CYP2C19 activ inactive and CYP2C9 activ inactive.
Screening Cc1onc(-c2ccccc2Cl)c1C(=O)NCc1ccc(S(N)(=O)=O)cc1 returned CYP2C9 inh inactive, Cav32 inh inactive, CYP2C19 inh inactive, CYP2C19 activ inactive and CYP2C9 activ inactive.
Screening O=C(CCN1C(=O)c2ccccc2C1=O)Nc1cccnc1 returned Cav32 inh inactive.
For O=C(Nc1ccccc1)c1ccc(S(=O)(=O)N2CCCCC2)cc1 the results were Cav32 inh inactive.
CCn1c(=O)c(C(=O)NCc2cccnc2)c(O)c2ccccc21 was read as CYP2C9 inh 72, Cav32 inh inactive, CYP2C19 inh inactive, CYP2C19 activ inactive and CYP2C9 activ inactive.
